This passage reports z-score results from PubChem BioAssay AID488969 (Vanderbilt High Throughput Screening Facility, 2010).

The full ranking holds about 110,000 compounds; the median of “z-score” is about -0.1, and the highest 2% start at about 2. The entries come from a sample that favours the highest values as a whole.

For the assay, the target named is Metabotropic glutamate receptor 8 (Rattus norvegicus) (UniProt P70579). Description: rat mGluR8 modulators via GIRK flux, primary screen, cell-based, thallium flux, HTS (AID 488969). The following applies: HEK293 rat mGluR8, GIRK (G protein-gated inwardly rectifying potassium channel) thallium flux, FluoZin2; at 10 µM; stronger effect = higher value; submaximal glutamate (EC20) added with thallium.
Metabotropic glutamate receptor 8 (Rattus norvegicus), sequence (P70579 whole entry, looked up): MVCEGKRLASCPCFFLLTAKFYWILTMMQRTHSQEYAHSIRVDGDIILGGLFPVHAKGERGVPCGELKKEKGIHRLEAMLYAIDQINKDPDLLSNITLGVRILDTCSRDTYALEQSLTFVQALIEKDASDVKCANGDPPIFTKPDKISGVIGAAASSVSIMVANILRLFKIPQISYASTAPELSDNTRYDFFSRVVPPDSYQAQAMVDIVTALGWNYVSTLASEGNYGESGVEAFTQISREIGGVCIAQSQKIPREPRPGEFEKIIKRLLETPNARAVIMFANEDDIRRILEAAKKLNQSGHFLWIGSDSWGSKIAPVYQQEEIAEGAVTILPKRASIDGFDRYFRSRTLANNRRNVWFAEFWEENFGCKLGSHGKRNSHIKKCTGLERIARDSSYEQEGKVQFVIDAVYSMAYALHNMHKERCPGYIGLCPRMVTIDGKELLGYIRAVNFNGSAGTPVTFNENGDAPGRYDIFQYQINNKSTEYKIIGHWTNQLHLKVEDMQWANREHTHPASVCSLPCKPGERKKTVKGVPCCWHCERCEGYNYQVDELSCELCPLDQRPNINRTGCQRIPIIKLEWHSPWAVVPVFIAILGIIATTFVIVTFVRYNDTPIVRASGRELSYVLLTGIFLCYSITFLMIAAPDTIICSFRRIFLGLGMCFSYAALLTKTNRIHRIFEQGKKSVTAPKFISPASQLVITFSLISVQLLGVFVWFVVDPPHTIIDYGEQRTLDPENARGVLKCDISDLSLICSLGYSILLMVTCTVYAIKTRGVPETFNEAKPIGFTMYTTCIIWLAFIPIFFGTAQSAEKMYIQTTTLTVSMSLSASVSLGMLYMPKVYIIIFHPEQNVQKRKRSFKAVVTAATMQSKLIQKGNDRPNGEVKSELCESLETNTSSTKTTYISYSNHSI
With `O=C(NCCc1ccccc1)c1cccnc1`, the z-score is -0.0437. The result for `COc1ccc(C(=O)NC(=S)Nc2ccc3c(c2)Cc2ccccc2-3)cc1` reads 0.991; that for `COC(=O)c1ccc(NC(=O)C23CCC(C)(C(=O)O2)C3(C)C)cc1` (centres undefined), 2.35; that for `Fc1ccc(NC(=S)NCc2ccccc2Cl)cc1`, 1.74. As for `C(=N\c1nccs1)/c1c[nH]c2ccccc12`, the figure is -0.861. As for `COc1ccc(CC(=O)n2c(CC#N)nc3ccccc32)cc1OC`, the figure is 0.0175.

The compound `COC(=O)c1sccc1NC(=O)CSc1cc(Cl)ccc1Cl` gave a z-score of -0.165. On to `CCOC(=O)C1=C(N)c2ccccc2CC1C(C)C` (centres undefined), for which the z-score was -0.175. The result for `c1ccc(C2CCC(N3CCC(N4CCCCC4)CC3)CC2)cc1` (centres undefined) reads -0.423. As for `O=C(N/N=C/c1ccc([N+](=O)[O-])s1)c1ccncc1`, the figure is -0.428; as for `O=S(=O)(NCCc1csc(-c2cccnc2)n1)c1ccc(Cl)s1`, 2.22.

The compound `CCOc1ccc(-c2nnn(CC(=O)c3cc(OC)ccc3OC)n2)cc1` yielded a z-score of 1.52.

Turning to `CC(C)(C)/C(O)=C/c1nc2ccccc2[nH]c1=O`, the z-score was -0.317.

`CC(C)(CO)Nc1nc(N2CCCC2)nc(N2CCCC2)n1` had a z-score of 2.09. Regarding `CCOc1ccc(C(C)=O)cc1COC(=O)C1=COCCO1`, the z-score was -1.15. The result for `Cc1ccc(C(=O)C(C(=O)/C=C/c2ccccc2)=C2SCCCS2)cc1` reads 0.0319.

Compound `COc1ccc(C(=O)N(Cc2ccccc2)Cc2cc3cc4c(cc3[nH]c2=O)OCCO4)cc1` yielded a z-score of 0.201. The result for `O=C(CSc1c[nH]c2ccccc12)NCc1ccc2c(c1)OCO2` reads 2.27; that for `O=C(Nc1ccccc1N1CCN(c2ccc(F)cc2)CC1)C12CC3CC(CC(C3)C1)C2`, -1.97. The result for `O=C(Cc1ccc(Cl)cc1)Nc1ccc(N2CCN(C(=O)c3ccco3)CC2)c(Cl)c1` reads 2.13; that for `CCOc1ccc(NC(=O)CC2C(=O)N(C)C(=S)N2CCCc2ccccc2)cc1` (centres undefined), 0.36. The result for `COC(=O)C1=NN(C(=O)c2ccccc2)C(C)(O)C1` (centres undefined) reads 0.19.

For `O=C(Nc1cccc(NC(=O)c2cccs2)c1)c1ccco1`, the z-score was -0.313. As for `CC(C)CNC(=S)NNC(=O)c1csc2c1CCC(C)C2` (centres undefined), the figure is -1.59; as for `S=C(NCc1ccccc1)NCc1ccccc1`, 0.346.

`O=C(c1cccc(-n2cnnn2)c1)N1CCOCC1` showed a z-score of -0.145. `N#C/C(=C\c1ccc(OC(=O)c2ccccn2)cc1)C(N)=O` displayed a z-score of -0.197. The result for `O=[N+]([O-])c1cc(/C=N/N2CCN(c3ccccc3)CC2)ccc1Cl` reads 2.02; that for `COc1ccc(NC(=O)N2CCc3ccccc32)cc1`, 0.323.
